Screens as filed in PubChem BioAssay.
Rows were chosen to be rich in hits. Some 2.3% of all compounds tested hit in one or more screens of this group.
aSyn UTR inh: 5' untranslated region of α-synuclein, MLPCN primary screen | AID 1813 | actives 0.82% (n = 300,000) | alpha-synuclein 5'UTR reporter, inhibitor activity | inhibition, % (tested at 7.5 µM); in the data active = inhibition above about 60%; inconclusive = no clear call, values can overlap the other calls;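 note: H4 neuroglioblastoma cells stably carrying SNCA 5'UTR luciferase fusion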
Jurkat NFkB inh: lowers PMA/ionomycin-induced NF-kB signal in Jurkat cells; actives 0.53% (n = 330,000); PMA/ionomycin-induced NF-kB luciferase reporter, luminescence; inhibition, % at 4 µM; in the data active = inhibition above about 50%
697 NFkB inh: inhibitors of the PMA/ionomycin-induced NF-kB reporter in 697 B cells | 697 B-cell NF-kB luciferase reporter, 16 h | inhibition, % at 4 µM | actives 0.33% (n = 330,000) | AID 435022; in the data active = inhibition above about 35%
Gli-Sufu antag: Gli-Sufu pathway antagonism. actives 0.74% (n = 340,000). Sufu-KO-LIGHT fibroblasts, Gli luciferase reporter luminescence. AID 588413. inhibition, % at 5 µM;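 active = inhibition above about 55%, limit read from the data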
TAG inh: inhibitors of triacylglycerol accumulation. inhibition, % at 12.5 µM. AID 651582. H9c2 cells, Nile Red lipid (TAG) fluorescence; cells loaded with 200 µM oleic acid. actives 0.66% (n = 230,000);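 active = pattern-corrected inhibition of lipid staining of at least 50% with the nuclear-stain viability signal not falling by more than 50%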
Shn3 inh set2: inhibitors of Schnurri-3 3'UTR reporter in osteoblasts | Clone20 osteoblast Shn3 3'UTR firefly luciferase, 24 h | inhibition, % at 12.5 µM | actives 0.52% (n = 360,000);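 active = mean inhibition of at least 75% with every replicate also reaching 75%; inconclusive = mean inhibition at least 75% but some replicate below; inactive = mean inhibition below 75%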
Each line names hits and unclear results; the compound was inactive in the other large screens.

CC(C)Oc1ccc(C2CCC(=O)NC2=O)cc1 (stereo not drawn)	none (no result: TAG inh)
CC(=O)N(Cc1ccc(F)cc1)C1=C(NCCc2ccccc2)C(=O)c2ccccc2C1=O	aSyn UTR inh 70, Gli-Sufu antag 75
Oc1ccc(/C=N/Nc2nccnc2Cl)c(O)c1	aSyn UTR inh 87.7, Shn3 inh set2 inconclusive
Oc1ccc(Cl)c2cccnc12	none (no result: aSyn UTR inh, Jurkat NFkB inh, 697 NFkB inh)
O=C(Nc1cccnc1)c1cccc(S(=O)(=O)N2CCc3ccccc32)c1	none
COc1ccccc1N=Nc1ccc(O)c2ncccc12	none (no result: TAG inh)
CC(=O)C(=Cc1ccc(C(=O)O)cc1)C(C)=O	none
CC1(C)CC1C(=O)Nc1ccc([N+](=O)[O-])cc1Br (stereo not drawn)	none (no result: TAG inh)
O=C(NCCNC(=O)Oc1cccc2ccccc12)Oc1cccc2ccccc12	Shn3 inh set2 90 (no result: aSyn UTR inh, Jurkat NFkB inh, 697 NFkB inh)
NC1=NC[C@H](Cc2ccccc2)N1CCCCC1CCCCC1	Gli-Sufu antag 58
COc1ccc(/C(C)=N/NC(=O)c2cccc(S(=O)(=O)N3CCCC3)c2)c(O)c1	aSyn UTR inh 77.6, Shn3 inh set2 88.5
CCCCCc1cc(=O)oc2c(C(CCN3CCCCC3)c3cc(OC)c(OC)c(OC)c3)c(OC)cc(OC)c12 (stereo not drawn)	TAG inh 79.6
O=C(CN1C(=O)S/C(=C\C=C\c2ccccc2)C1=O)Nc1ccc(O)cc1	none (no result: TAG inh)
CC(=O)O[C@H]1CC[C@@]2(C)C(=CC[C@H]3[C@@H]4CC[C@H](C(C)=O)[C@@]4(C)CC[C@@H]32)C1	Shn3 inh set2 86.5
Nc1nc(Nc2ccccc2)nc(NCc2ccccc2)c1[N+](=O)[O-]	aSyn UTR inh 84.2
Cc1noc(C)c1CSc1nc2ccccc2c(=O)n1-c1ccc(F)cc1F	none
CCO[C@@H]1OC(C(=O)NC2CC2)=C[C@H](c2coc3ccccc3c2=O)[C@H]1CCCO	Shn3 inh set2 92 (no result: TAG inh)
O=C(NCCc1ccccc1)C(=O)NCCC1CCCCN1S(=O)(=O)c1ccccc1 (stereo not drawn)	none
CC(=NNC(=S)N(Cc1ccccn1)Cc1ccccn1)c1cnccn1	Gli-Sufu antag 90, Shn3 inh set2 95 (no result: aSyn UTR inh, Jurkat NFkB inh, 697 NFkB inh)
O=C(N/N=C/c1ccc2c(c1)OCO2)c1ccc(NS(=O)(=O)c2cccs2)cc1	none
Cc1ccccc1C(=O)/C(C#N)=N/Nc1c(C)n(C)n(-c2ccccc2)c1=O	aSyn UTR inh 79 (no result: Jurkat NFkB inh, 697 NFkB inh, TAG inh)
CCN(C(=O)COC(=O)c1cc(-c2ccc3cc(OC)ccc3c2)nc2ccccc12)C1CCS(=O)(=O)C1 (stereo not drawn)	aSyn UTR inh 67 (no result: Gli-Sufu antag, TAG inh, Shn3 inh set2)
CCN(CC)C(=O)[C@H]1CC(CC(=O)NCCc2ccccn2)C(=O)N2CCc3c([nH]c4ccccc34)[C@]12C (stereo partly drawn)	none (no result: aSyn UTR inh)
COC(=O)C1=C(C)NC2=C(C(=O)c3ccccc32)C1c1cccc(OC)c1 (stereo not drawn)	none
CCN(CC)S(=O)(=O)c1cc(NC(=O)c2cc(-c3ccccn3)nc3ccccc23)ccc1C	none
CC(C)(C)C(=O)N1CCN(c2ccc(NC(=O)c3ccc([N+](=O)[O-])o3)cc2)CC1	Shn3 inh set2 92.5 (no result: TAG inh)
O=C(CCS(=O)(=O)c1ccc(Cl)cc1)Nc1ccc(F)cc1	none (no result: TAG inh)
O=C1C(=C(I)I)c2ccccc2-c2ccccc21	Shn3 inh set2 98 (no result: aSyn UTR inh, Jurkat NFkB inh, 697 NFkB inh)
CCOC(=O)c1nc(S(C)(=O)=O)ncc1Cl	Shn3 inh set2 96 (no result: TAG inh)
COC(=O)c1ccc(COc2cc(O)c3c(c2)OC(C)(C)CC3=O)cc1	none
O=C(Nc1ccc(N2CCN(Cc3ccccc3F)CC2)cc1)c1ccc([N+](=O)[O-])o1	aSyn UTR inh 104.7
O=c1cc(CNc2cc(C(F)(F)F)cc(C(F)(F)F)c2)nc2sccn12	aSyn UTR inh 65.2 (no result: TAG inh)
O=C(OCc1ccccc1)c1ccc(NCc2cc(O)ccc2O)cc1	Shn3 inh set2 98.5 (no result: aSyn UTR inh, Jurkat NFkB inh, 697 NFkB inh)
COc1ccc(-c2nc(-c3ccc(NC(=O)c4ccncc4)cc3)no2)cc1OC	Shn3 inh set2 90
CCN1CCN(C(=O)c2c(-c3ccccc3)noc2C)CC1	none (no result: TAG inh)
Cc1cc(C)n(-c2ccc3cccc(NS(C)(=O)=O)c3n2)n1	aSyn UTR inh 90.2, Shn3 inh set2 90.1
CCOC(=O)C1CCN(C(=O)c2ccc(C)o2)CC1	none (no result: aSyn UTR inh)
C=C1C(=O)C2=CC1CCC(=O)C1(C)CCC(OC(C)=O)C(C)(C)C1CC2O (stereo not drawn)	Shn3 inh set2 84 (no result: aSyn UTR inh, Jurkat NFkB inh, 697 NFkB inh)
O=C(O)CCCN1C(=O)C2C3C=CC(C2C1=O)C1C(=O)N(CCCC(=O)O)C(=O)C31 (stereo not drawn)	none (no result: TAG inh)
O=C(CSc1nc2c(c(=O)n1-c1ccc(Br)cc1)SCC2)NCc1ccco1	Shn3 inh set2 92 (no result: TAG inh)
CC(=O)N1c2ccc(S(=O)(=O)N3CCCCC3)cc2CC1C (stereo not drawn)	none (no result: TAG inh)
COc1cc2c(cc1OC)CN(C(=O)CN1CCN(S(=O)(=O)c3ccccc3Br)CC1)CC2	none (no result: TAG inh)
Cc1cccc(C)c1NC(=O)c1nc(S(=O)(=O)Cc2ccccc2)ncc1Cl	Shn3 inh set2 96 (no result: TAG inh)
COc1cc(CN2CCN(CCCc3ccccc3)CC2CCO)cc(OC)c1 (stereo not drawn)	none (no result: TAG inh)
C=CCNc1nc(-c2c(C)nc3ncccn23)cs1	none (no result: TAG inh)
CCCn1c(NC(=O)c2ccc(Cl)c(S(=O)(=O)N3CCCC3)c2)nc2ccccc21	Shn3 inh set2 91
Cc1cc(C)cc(-n2ncc3c2CCCC3NC(=O)C2(C(N)=O)CC2)c1 (stereo not drawn)	none
CCOC(=O)COc1ccc2ccccc2c1/C=C/[N+](=O)[O-]	Shn3 inh set2 95 (no result: Jurkat NFkB inh, 697 NFkB inh)
Cc1c(N/N=C(\C#N)C(=O)c2ccccc2)c(=O)n(-c2ccccc2)n1C	Shn3 inh set2 89 (no result: Jurkat NFkB inh, 697 NFkB inh, TAG inh)
Cc1cc(C)c(NC(=O)CSc2nc3ncc(Cl)cc3[nH]2)c(C)c1	none (no result: TAG inh)
COc1ccc(-n2c(C)cc(C(=O)CCl)c2C)cc1	aSyn UTR inh 65.4, TAG inh 64.4
CC(C)OC(=O)CN1CCN(S(=O)(=O)c2cc(Cl)ccc2Cl)CC1	none (no result: aSyn UTR inh, TAG inh)
CC(/C=N\NC(=O)Cn1c(C)nc2ccccc21)=C\c1ccccc1	Shn3 inh set2 85.4
Cc1ccc(C(=O)Nc2ncc([N+](=O)[O-])s2)cc1	aSyn UTR inh 68.9, Gli-Sufu antag 60.1 (no result: Jurkat NFkB inh, 697 NFkB inh, TAG inh)
CC(=O)c1cccc(NC(=O)c2cc(C(C)C)on2)c1	none
CN(C)S(=O)(=O)c1cccc(C(=O)NC2CCSc3ccccc32)c1 (stereo not drawn)	none
O=C1NCCc2c1[nH]c1ccc([N+](=O)[O-])cc21	aSyn UTR inh 70.1
C(=N\NC1=Nc2cccc3cccc1c23)/c1ccccn1	Gli-Sufu antag 70, TAG inh 51 (no result: Jurkat NFkB inh, 697 NFkB inh)
O=C(N/N=C/c1cc([N+](=O)[O-])ccc1O)c1cc(-c2ccccc2)nc2ccccc12	aSyn UTR inh 81.3, Shn3 inh set2 87.5 (no result: TAG inh)
Cc1c(CCOC(=O)C23CC4(C)CC(C)(CC(C)(C4)C2)C3)sc[n+]1CC(=O)c1ccccc1	Shn3 inh set2 90
Cc1ccccc1C(=O)N1CCN(c2ccccn2)CC1	none (no result: TAG inh)
CC(C)C[C@H](N)c1nnc(S(=O)(=O)Cc2ccc(F)cc2)o1	Shn3 inh set2 90.2
COc1cc(C(=O)NC(=S)NNC(=O)c2cnccn2)cc(OC)c1OC	aSyn UTR inh 78.9, Shn3 inh set2 89.4 (no result: TAG inh)
O=C(NCc1cccnc1)/C(=C\c1ccc(-c2ccc(Br)cc2)o1)S(=O)(=O)c1ccccc1	Shn3 inh set2 96 (no result: TAG inh)
NNC(=O)c1nn(-c2ccccc2)cc1O	aSyn UTR inh 83.4 (no result: Gli-Sufu antag, TAG inh, Shn3 inh set2)
CCN(CCCNC(=O)c1cn(CC)c2ccc(S(=O)(=O)N(C)C)cc2c1=O)c1cccc(C)c1	TAG inh 55.7
O=C(COC(=O)C1CCN(C(=O)c2ccc(Cl)cc2)CC1)c1ccco1	none
